The values below come from PMC4242493, “Sequence specificity incompletely defines the genome-wide occupancy of Myc”.

The full ranking holds about 33,000 sequences; the median of “normalized occupancy” is about 0.075, and the highest 2% start at about 0.095. This excerpt belongs to a sample that is enriched for the highest values.

MaxL homodimer, sequence (P61244 whole entry): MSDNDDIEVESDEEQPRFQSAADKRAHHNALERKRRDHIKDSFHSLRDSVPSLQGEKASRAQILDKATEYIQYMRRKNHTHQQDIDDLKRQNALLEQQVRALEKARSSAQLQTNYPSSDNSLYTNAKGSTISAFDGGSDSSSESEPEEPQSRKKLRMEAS

The experiment has as its target MaxL homodimer (Homo sapiens, UniProt P61244 1-160). Put plainly: universal protein-binding microarray (PBM); PBS-based mixture, 10 nM His-tagged protein dimer, 2% milk, 200 ng/uL BSA, 50 ng/uL salmon testes DNA, 0.02% TX-100; detection with Alexa 488 anti-His antibody;; high values mean tight binding. The conditions noted are these: protein: recombinant; tags: C-terminal His-tag (pET21a); chain copies: 2; dsDNA, one strand shown. The essentials:
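His-tagged protein dimer at 10 nM was incubated on Agilent 4 x 44 K arrays with the 'all 10-mer' universal design. Bound protein was tagged with 10 ng/μL fluorophore-conjugated anti-His antibody, and arrays were scanned on a GenePix 4400A. Binding occupancy for each 8-mer is its fluorescence intensity normalised to the highest-ranked 8-mer's intensity.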
For GTCGTGGA, the binding signal was found to be 0.0856 normalized occupancy.

Take CAATCACC: the binding signal amounted to 0.0797 normalized occupancy.

For the sequence CTTATGGC, the binding signal is 0.0778 normalized occupancy.

For AAGAACTC, the binding signal amounted to 0.0732 normalized occupancy.

Turning to TGCGCCCA, the binding signal came to 0.0758 normalized occupancy.

On to TCATGTAA, for which the binding signal was 0.0936 normalized occupancy.

For ACGACGAG, the binding signal was 0.0759 normalized occupancy.

In the case of ACACGTGC, the binding signal was found to be 0.567 normalized occupancy.

AGTGACCA: the binding signal stood at 0.0753 normalized occupancy.

CCACGCCA: the binding signal amounted to 0.0991 normalized occupancy.

On to GCTACGAC, for which the binding signal came to 0.078 normalized occupancy.

In the case of CACGCATA, the binding signal was 0.0976 normalized occupancy.

AGCCATGA: the binding signal is 0.0819 normalized occupancy.

With CCCGTGGA, the binding signal was determined as 0.0823 normalized occupancy.

Regarding CATGTGCC, the binding signal worked out at 0.149 normalized occupancy.

GTGTTAAA: the binding signal amounted to 0.0743 normalized occupancy.

For CAATGCGC, the binding signal came to 0.0788 normalized occupancy.

With AAGGTGCC, the binding signal is 0.0753 normalized occupancy.

For CGCACGCA, the binding signal was determined as 0.0894 normalized occupancy.

With AGGGCATA, the binding signal is 0.0779 normalized occupancy.

Turning to GTGAGGGA, the binding signal stood at 0.0752 normalized occupancy.

Consider AAGCACGC, for which the binding signal is 0.0949 normalized occupancy.

With CGCGCTTC, the binding signal is 0.0753 normalized occupancy.

On to GACAAGAA, for which the binding signal was 0.0761 normalized occupancy.

With ACAATGAA, the binding signal is 0.0787 normalized occupancy.

Consider AACACGTG, for which the binding signal came to 0.706 normalized occupancy.

Regarding CAAGAAAC, the binding signal worked out at 0.0724 normalized occupancy.

Turning to CAATCTCG, the binding signal came out at 0.0753 normalized occupancy.

For the sequence ACCACCTA, the binding signal came out at 0.082 normalized occupancy.

In the case of CACGGGGG, the binding signal was determined as 0.101 normalized occupancy.

On to AGAGTTTG, for which the binding signal worked out at 0.073 normalized occupancy.

As for CCGTGATA, the binding signal came to 0.0782 normalized occupancy.

On to AACGCTGC, for which the binding signal is 0.0786 normalized occupancy.

On to ATGCATTA, for which the binding signal turned out to be 0.0869 normalized occupancy.

As to GCATGACC, the binding signal is 0.0988 normalized occupancy.

On to ATGCGTGC, for which the binding signal came out at 0.0969 normalized occupancy.

Take AAGTGGTG: the binding signal was determined as 0.0758 normalized occupancy.

ATGATTTA: the binding signal worked out at 0.079 normalized occupancy.

Consider GACATGAC, for which the binding signal was found to be 0.0811 normalized occupancy.

For CATGCTGG, the binding signal was 0.125 normalized occupancy.

Regarding CACGCTTC, the binding signal worked out at 0.098 normalized occupancy.

With CTCGAAAA, the binding signal was 0.0738 normalized occupancy.

With CAGCATGA, the binding signal is 0.106 normalized occupancy.

Take AAAACGTG: the binding signal was 0.122 normalized occupancy.

Take GAGCATGC: the binding signal was 0.113 normalized occupancy.

Consider AAATGGTA, for which the binding signal was found to be 0.0806 normalized occupancy.

Regarding CGCACCAA, the binding signal stood at 0.0722 normalized occupancy.

Consider CCTCATGC, for which the binding signal was 0.109 normalized occupancy.

Take CCGACTTA: the binding signal is 0.0735 normalized occupancy.

As to TCACGAGA, the binding signal worked out at 0.0875 normalized occupancy.

In the case of AACGCGCA, the binding signal was 0.078 normalized occupancy.

With CTCTATGA, the binding signal stood at 0.0732 normalized occupancy.

Turning to GAGAGCAC, the binding signal was found to be 0.0743 normalized occupancy.

ATGTGGGC: the binding signal was 0.0919 normalized occupancy.

In the case of CAACGTGG, the binding signal came out at 0.154 normalized occupancy.

Turning to ACTTGTGC, the binding signal stood at 0.0751 normalized occupancy.

On to ACCATTGC, for which the binding signal is 0.0746 normalized occupancy.

As for GGATGCGA, the binding signal was 0.0783 normalized occupancy.

Take GTGTGGTA: the binding signal is 0.0868 normalized occupancy.

As to CCCCCGCG, the binding signal stood at 0.0757 normalized occupancy.

Take GACATGCA: the binding signal is 0.0909 normalized occupancy.

As for CCTTCAGA, the binding signal was found to be 0.0732 normalized occupancy.

With CTCATGAC, the binding signal stood at 0.0906 normalized occupancy.

ACCTTTAA: the binding signal is 0.0744 normalized occupancy.

As to CTACATGC, the binding signal was 0.089 normalized occupancy.

Take AAGGACAC: the binding signal worked out at 0.0757 normalized occupancy.

For the sequence CAGCAATG, the binding signal was found to be 0.082 normalized occupancy.

On to AAAGAGGA, for which the binding signal amounted to 0.0738 normalized occupancy.

For the sequence CCACGAAG, the binding signal was 0.0767 normalized occupancy.

Regarding CCGTGGCC, the binding signal was 0.0738 normalized occupancy.

As for ACCTTATG, the binding signal was found to be 0.0812 normalized occupancy.

In the case of AACACGAG, the binding signal amounted to 0.11 normalized occupancy.

For CCAACCCA, the binding signal is 0.0759 normalized occupancy.

As for ACGTGGTC, the binding signal was found to be 0.106 normalized occupancy.

ACGAAAGC: the binding signal worked out at 0.0763 normalized occupancy.

Regarding ACCATGAC, the binding signal was 0.0839 normalized occupancy.

With AACATACC, the binding signal came out at 0.086 normalized occupancy.

In the case of GCGACTCA, the binding signal was found to be 0.0767 normalized occupancy.

Take TACGTGCA: the binding signal came out at 0.0875 normalized occupancy.

Take ACCGTGAC: the binding signal came to 0.0781 normalized occupancy.

Turning to GAACCAAC, the binding signal came to 0.0752 normalized occupancy.

For AGTATGAG, the binding signal came out at 0.0766 normalized occupancy.

Take CGGACGCA: the binding signal worked out at 0.0735 normalized occupancy.

On to AACTCATC, for which the binding signal amounted to 0.0815 normalized occupancy.

For GAGCACGC, the binding signal amounted to 0.094 normalized occupancy.

For the sequence CTTGATGA, the binding signal worked out at 0.0755 normalized occupancy.

For CATGCCGG, the binding signal came to 0.0917 normalized occupancy.

For AGACCATC, the binding signal stood at 0.0766 normalized occupancy.

Turning to GCAACACA, the binding signal worked out at 0.0795 normalized occupancy.

For the sequence CTAGTGGC, the binding signal is 0.0765 normalized occupancy.

For the sequence AGAGCCGA, the binding signal was found to be 0.0723 normalized occupancy.

For ACACGCCT, the binding signal was 0.0971 normalized occupancy.

Turning to AGATGCCG, the binding signal was 0.0739 normalized occupancy.

On to CATCTGTC, for which the binding signal was 0.0856 normalized occupancy.

As to CGGATGCC, the binding signal amounted to 0.0725 normalized occupancy.

Regarding GATCCGCA, the binding signal is 0.0769 normalized occupancy.

Consider ACTTTGTG, for which the binding signal amounted to 0.0718 normalized occupancy.

For the sequence GCGTGACA, the binding signal amounted to 0.103 normalized occupancy.

Regarding ACGTGTAC, the binding signal was 0.0984 normalized occupancy.

As to GATGATAA, the binding signal was 0.078 normalized occupancy.

Regarding GGCGCACA, the binding signal was 0.0793 normalized occupancy.

As to ACACGAGT, the binding signal amounted to 0.0979 normalized occupancy.

CTACCACA: the binding signal came out at 0.0867 normalized occupancy.

Turning to TAATTGTA, the binding signal came out at 0.0773 normalized occupancy.

For the sequence GATGCTCC, the binding signal was found to be 0.0753 normalized occupancy.

As to CACGTAAG, the binding signal worked out at 0.0796 normalized occupancy.

For the sequence CACAAGAG, the binding signal stood at 0.0792 normalized occupancy.

For the sequence AACCCCTC, the binding signal turned out to be 0.0767 normalized occupancy.

For ACGCACAA, the binding signal is 0.0775 normalized occupancy.

As to ATGTGTCG, the binding signal worked out at 0.0903 normalized occupancy.

For the sequence AGCTCCAA, the binding signal was found to be 0.0722 normalized occupancy.

For the sequence ACCCATGA, the binding signal stood at 0.0882 normalized occupancy.

As to AACACGAA, the binding signal was 0.0741 normalized occupancy.

Take GAAATTTA: the binding signal came to 0.0725 normalized occupancy.

Regarding AGCGTGTC, the binding signal worked out at 0.0932 normalized occupancy.

For ATGATGCG, the binding signal was 0.0869 normalized occupancy.

Regarding AAGCTATC, the binding signal came out at 0.0722 normalized occupancy.

On to CACACATA, for which the binding signal is 0.0896 normalized occupancy.

Consider CCCTCGAA, for which the binding signal came to 0.0795 normalized occupancy.

Take TACTACGA: the binding signal is 0.0764 normalized occupancy.

For CGAGGTGA, the binding signal was determined as 0.0813 normalized occupancy.

On to ACATGGTG, for which the binding signal was 0.0914 normalized occupancy.

Consider GGTCCCGA, for which the binding signal came out at 0.0733 normalized occupancy.

CATGTGCA: the binding signal was found to be 0.149 normalized occupancy.

Take ACGTGGGA: the binding signal is 0.0998 normalized occupancy.

Turning to ACATCGTG, the binding signal was found to be 0.0998 normalized occupancy.

CGCGCGCC: the binding signal was 0.0783 normalized occupancy.

On to CATGCTAA, for which the binding signal stood at 0.091 normalized occupancy.

In the case of AGTCACAC, the binding signal amounted to 0.0886 normalized occupancy.

For the sequence GTGCTGAA, the binding signal was 0.0776 normalized occupancy.

Turning to ACACCTGC, the binding signal is 0.0956 normalized occupancy.

As for CACGCGCG, the binding signal came out at 0.133 normalized occupancy.

As to AGCACACA, the binding signal is 0.0906 normalized occupancy.

GACATTGA: the binding signal was 0.078 normalized occupancy.

For the sequence AATGTGGC, the binding signal worked out at 0.0898 normalized occupancy.

In the case of AGATGCGG, the binding signal is 0.0753 normalized occupancy.

For the sequence CTATTTTC, the binding signal was 0.0775 normalized occupancy.

For GCGCACGA, the binding signal worked out at 0.093 normalized occupancy.

For CCGTGCTC, the binding signal stood at 0.0737 normalized occupancy.

Consider AAAGGCAG, for which the binding signal is 0.0731 normalized occupancy.

Turning to CATGCTTA, the binding signal was 0.104 normalized occupancy.

For the sequence GTTTCTTA, the binding signal stood at 0.0733 normalized occupancy.

For ACATGGCA, the binding signal stood at 0.0904 normalized occupancy.

As to AGCACGCA, the binding signal worked out at 0.0909 normalized occupancy.

CGCATGAG: the binding signal came out at 0.0969 normalized occupancy.

On to CATCCCAG, for which the binding signal stood at 0.0743 normalized occupancy.

For ATACGTAT, the binding signal was 0.0856 normalized occupancy.

For ACATGTCT, the binding signal stood at 0.0899 normalized occupancy.

With GCACCTGC, the binding signal worked out at 0.0846 normalized occupancy.

ACGGTGGC: the binding signal is 0.079 normalized occupancy.

On to AGGATGTA, for which the binding signal came to 0.0795 normalized occupancy.

For the sequence CATCAAGC, the binding signal amounted to 0.0726 normalized occupancy.

Take ATGTGATA: the binding signal amounted to 0.0999 normalized occupancy.

Regarding CAGTAGAA, the binding signal amounted to 0.0771 normalized occupancy.

Turning to GTGTGGGA, the binding signal is 0.0899 normalized occupancy.

For the sequence ACGAACAG, the binding signal is 0.0753 normalized occupancy.

For AGGCTACA, the binding signal was determined as 0.0725 normalized occupancy.

Consider CAGGTGCC, for which the binding signal is 0.0785 normalized occupancy.

GTTTACCA: the binding signal amounted to 0.0757 normalized occupancy.
